Measured values as given in PubChem BioAssay (EPA / NIEHS).
Several values for one entry are separate records, joined by “and”; a condition that tells them apart may be missing. Equal entries are not always repeated. A structure can be active in one record and inactive in another. Activity calls are given as the source filed them. The calls were made as follows: active = hit-call score of the fitted dose curve at least 0.9, where 1 is the maximum; inactive = score below 0.9.

Tests used:
[1] = read-out: Interleukin-6 (IL6), IL6 (gene 3569); assay: BSK_CASM3C_IL6: BioMAP Diversity Plus: CASM3C Assay for Interleukin-6 (IL6) Biomarker Activity for (AID 2283040); settings: primary human coronary artery smooth muscle cells; actives raise or lower the signal
[2] = read-out: Tissue plasminogen activator (tPA), PLAT (gene 5327); assay: BSK_BE3C_tPA: BioMAP Diversity Plus: BE3C Assay for Tissue plasminogen activator (tPA) Biomarker Activity (AID 2283041); settings: primary human bronchial epithelial cells; actives raise or lower the signal
Summary of the method: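 ELISA read-out of tPA on human primary bronchial epithelial cells, 24 h post-dosing; bidirectional fit vs DMSO negative control/baseline.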

[3] = read-out: Interleukin-8 (IL8), CXCL8 (gene 3576); assay: BSK_CASM3C_IL8: BioMAP Diversity Plus: CASM3C Assay for Interleukin-8 (IL8) Biomarker Activity (AID 2283042); settings: primary human coronary artery smooth muscle cells; actives raise or lower the signal;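 also: IL-8 protein level quantified by ELISA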
[4] = read-out: Human Leukocyte Antigen - DR isotype (HLADR), HLA-DRA (gene 3122); assay: BSK_CASM3C_HLADR: BioMAP Diversity Plus: CASM3C Assay for Human Leukocyte Antigen - DR isotype (HLADR) Biomarker Activity (AID 2283043); settings: primary human coronary artery smooth muscle cells; actives raise or lower the signal;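 also: cell-surface HLA-DR protein level quantified by ELISA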
[5] = read-out: Macrophage colony-stimulating factor (MCSF), CSF1 (gene 1435); assay: BSK_CASM3C_MCSF: BioMAP Diversity Plus: CASM3C Assay for Macrophage colony-stimulating factor (MCSF) Biomarker Activity (AID 2283044); settings: primary human coronary artery smooth muscle cells; actives raise or lower the signal;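 also: M-CSF protein amount quantified by ELISA after 24 h exposure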
[6] = read-out: Low-density lipoprotein receptor (LDLR), LDLR (gene 3949); assay: BSK_CASM3C_LDLR: BioMAP Diversity Plus: CASM3C Assay for Low-density lipoprotein receptor (LDLR) Biomarker Activity (AID 2283045); settings: primary human coronary artery smooth muscle cells; actives raise or lower the signal;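 also: LDLR protein level on the cell surface quantified by ELISA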
[7] = read-out: Monocyte Chemoattractant Protein-1 (MCP1), CCL2 (gene 6347); assay: BSK_CASM3C_MCP1: BioMAP Diversity Plus: CASM3C Assay for Monocyte Chemoattractant Protein-1 (MCP1) Biomarker Activity (AID 2283046); settings: primary human coronary artery smooth muscle cells; actives raise or lower the signal;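 also: MCP-1 level quantified by ELISA 24 h after dosing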
[8] = BSK_CASM3C_Proliferation: Cell Proliferation Assessment in the BioMAP Diversity Plus: CASM3C Assay (AID 2283047); settings: primary human coronary artery smooth muscle cells;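 also: sulforhodamine B total protein stain as relative cell number at 560 nm; sub-confluent cells exposed 48 h before staining; fitted both ways against DMSO so gain or loss of cell number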
[9] = read-out: Monokine induced gamma interferon (MIG), CXCL9 (gene 4283); assay: BSK_CASM3C_MIG: BioMAP Diversity Plus: CASM3C Assay for Monokine induced gamma interferon (MIG) Biomarker Activity (AID 2283048); settings: primary human coronary artery smooth muscle cells; actives raise or lower the signal;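 also: MIG protein level measured by ELISA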
[10] = read-out: serum amyloid A (SAA), SAA1 (gene 6288); assay: BSK_CASM3C_SAA: BioMAP Diversity Plus: CASM3C Assay for serum amyloid A (SAA) Biomarker Activity (AID 2283049); settings: primary human coronary artery smooth muscle cells; actives raise or lower the signal;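 also: SAA protein level quantified by ELISA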
[11] = BSK_CASM3C_SRB: Viability Assessment in the BioMAP Diversity Plus: CASM3C Assay (AID 2283050); settings: primary human coronary artery smooth muscle cells;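 also: total protein by SRB staining as cytotoxicity measure in parallel cultures; cells exposed to compound for 24 h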
[12] = read-out: Thrombomodulin, THBD (gene 7056); assay: BSK_CASM3C_Thrombomodulin: BioMAP Diversity Plus: CASM3C Assay for Thrombomodulin Biomarker Activity (AID 2283051); settings: primary human coronary artery smooth muscle cells; actives raise or lower the signal;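 also: thrombomodulin protein level measured by ELISA 24 h after dosing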
[13] = read-out: Tissue Factor, F3 (gene 2152); assay: BSK_CASM3C_TissueFactor: BioMAP Diversity Plus: CASM3C Assay for Tissue Factor Biomarker Activity (AID 2283052); settings: primary human coronary artery smooth muscle cells; actives raise or lower the signal;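 also: cell surface tissue factor protein level read by ELISA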
[14] = read-out: Urokinase-type plasminogen activator receptor (uPAR), PLAUR (gene 5329); assay: BSK_CASM3C_uPAR: BioMAP Diversity Plus: CASM3C Assay for Urokinase-type plasminogen activator receptor (uPAR) Biomarker Activity (AID 2283054); settings: primary human coronary artery smooth muscle cells; actives raise or lower the signal;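 also: cell-surface uPAR protein level quantified by ELISA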
[15] = read-out: Vascular cell adhesion molecule 1 (VCAM1), VCAM1 (gene 7412); assay: BSK_CASM3C_VCAM1: BioMAP Diversity Plus: CASM3C Assay for Vascular cell adhesion molecule 1 (VCAM1) Biomarker Activity (AID 2283055); settings: primary human coronary artery smooth muscle cells; actives raise or lower the signal;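 also: VCAM-1 protein level quantified by ELISA on the cells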
[16] = read-out: Collagen III, COL3A1 (gene 1281); assay: BSK_hDFCGF_CollagenIII: BioMAP Diversity Plus: hDFCGF Assay for Collagen III Biomarker Activity (AID 2283056); settings: primary human foreskin fibroblasts; actives raise or lower the signal
Summary of the method: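 ELISA read-out of collagen III from human skin fibroblast cultures sampled 24 h post-dosing. Values were derived by bidirectional fitting relative to the DMSO vehicle control.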

[17] = read-out: Epidermal growth factor receptor (EGFR), EGFR (gene 1956); assay: BSK_hDFCGF_EGFR: BioMAP Diversity Plus: hDFCGF Assay for Epidermal growth factor receptor (EGFR) Biomarker Activity (AID 2283057); settings: primary human foreskin fibroblasts; actives raise or lower the signal
Summary of the method: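 ELISA readout of EGFR on human dermal fibroblasts (primary foreskin cells), 24 h post-dosing; bidirectional curve fit vs DMSO baseline, gain or loss of signal scored.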

[18] = read-out: Interleukin-8 (IL8), CXCL8 (gene 3576); assay: BSK_hDFCGF_IL8: BioMAP Diversity Plus: hDFCGF Assay for Interleukin-8 (IL8) Biomarker Activity (AID 2283058); settings: primary human foreskin fibroblasts; actives raise or lower the signal
Summary of the method: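 Cells used are human skin primary fibroblasts. Chemical is added, cultures run 24 h, then IL-8 is quantified by ELISA, and gain or loss versus DMSO control is fitted in both directions.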

[19] = BSK_hDFCGF_Proliferation: Cell Proliferation Assessment in the BioMAP Diversity Plus: hDFCGF Assay (AID 2283059); settings: primary human foreskin fibroblasts;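 also: curves fitted for both rise and fall of signal versus DMSO baseline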
Summary of the method: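 Steps: dose primary human dermal fibroblasts (foreskin); […] fix in 10% TCA; stain with 0.1% SRB; read 560 nm; fit gain or loss of signal against DMSO.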

[20] = read-out: Interferon-gamma inducible Protein 10 (IP10), CXCL10 (gene 3627); assay: BSK_hDFCGF_IP10: BioMAP Diversity Plus: hDFCGF Assay for Interferon-gamma inducible Protein 10 (IP10) Biomarker Activity (AID 2283053); settings: primary human foreskin fibroblasts; actives raise or lower the signal
Summary of the method: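 ELISA read-out of IP-10 (CXCL10) from primary human skin fibroblasts, 24 h after compound addition. Gain or loss of signal versus DMSO baseline, bidirectional curve fitting.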

Measured: AC50

Cc1ccc([N+](=O)[O-])cc1N
not listed: [20]
inactive: all other assays above

Nc1ccc(C(=O)O)cc1
inactive: all assays above

CCc1cccc(C)c1N(C(=O)CS(=O)(=O)O)C(C)COC (configuration not stated)
inactive: all assays above

CCCCCCCCCCCC(=O)N(C)CC(=O)O
inactive: [1] | [2] | [3] | [4] | [5] | [6] | [7] | [8] | [9] | [10] | [11] | [12] | [13] | [14] | [15] | [17] | [18] | [19]
active: [9] 30.9 µM | [16] 8.61 µM and 24.7 µM

C=CC(=O)NCOCCCC
inactive: all assays above

CCC1(C)C(=O)N(Cl)C(=O)N1Cl (configuration not stated)
inactive: all assays above

c1ccc2sc(SSN3CCOCC3)nc2c1
active: [1] 12 µM | [2] 12.5 µM | [3] 20 µM | [4] 4.62 µM | [5] 6.94 µM | [7] 8.56 µM | [8] 2.19 µM | [9] 15.8 µM | [10] 5.46 µM | [11] 20 µM | [13] 10.6 µM | [14] 6.71 µM | [15] 4.44 µM | [17] 7.7 µM | [19] 1.41 µM
inactive: [6] | [12] | [20] | [16] | [18]

COc1ccc(C(=O)/C(Br)=C\C(=O)O)cc1
inactive: [2] | [10] | [12] | [16] | [17] | [18]
active: [1] 20 µM and 23.2 µM | [2] 4.45 µM | [3] 35.4 µM and 29.1 µM | [4] 6.86 µM and 20.6 µM | [5] 20 µM and 29.7 µM | [6] 13.2 µM and 26.7 µM | [7] 30 µM and 31.1 µM | [8] 4.88 µM and 24.3 µM | [9] 29.2 µM and 31 µM | [10] 11.4 µM | [11] 23.8 µM and 28.8 µM | [13] 4.22 µM and 11.4 µM | [14] 13.4 µM and 30.6 µM | [15] 12 µM and 20 µM | [16] 13.6 µM | [17] 29.1 µM | [18] 38.9 µM | [19] 29.4 µM and 20 µM

O=C(Cl)c1c(Cl)c(Cl)c(C(=O)Cl)c(Cl)c1Cl
inactive: all assays above

CCN1CN(CC)CN(CC)C1
not listed: [20]
inactive: all other assays above

CCCCCCOC(=O)CCCCC(=O)OCCCCCC
inactive: all assays above

CC(C)[N+](C)(CCOC(=O)C1c2ccccc2Oc2ccccc21)C(C)C
active: [19] 0.471 µM
not listed: [20]
inactive: all other assays above

CCOC(=O)C1=NOC(c2ccccc2)(c2ccccc2)C1
active: [15] 20 µM
inactive: all other assays above

O=C1CCCCCCCCCCCN1
inactive: all assays above

CCCCCCC=O
active: [8] 0.22 µM
inactive: all other assays above

CCCCCCCO
inactive: all assays above

COC(OC)(C(=O)c1ccccc1)c1ccccc1
not listed: [20]
inactive: all other assays above

Cc1c(O)cccc1O
not listed: [20]
inactive: all other assays above

C=C(C)C(=O)OCCCCCCCCCCCC
active: [19] 11.7 µM
inactive: all other assays above

C[N+](C)(C)CCCNS(=O)(=O)C(F)(F)C(F)(F)C(F)(F)C(F)(F)C(F)(F)C(F)(F)C(F)(F)C(F)(F)F
active: [2] 17.1 µM and 18.5 µM | [5] 16.8 µM | [6] 19.5 µM and 26.4 µM | [10] 7.89 µM | [12] 30 µM | [16] 11.4 µM and 5.3 µM | [18] 49.3 µM and 45.2 µM | [19] 1.44 µM and 220 nM
inactive: [1] | [3] | [4] | [5] | [7] | [8] | [9] | [10] | [11] | [12] | [13] | [14] | [15] | [17]

CCCCCCCCCCCC(C)=O
active: [5] 35.9 µM | [7] 36.8 µM | [8] 20 µM | [11] 20 µM | [13] 0.82 µM | [14] 20 µM | [19] 24.6 µM
inactive: all other assays above

c1ccc(Nc2cccc3ccccc23)cc1
active: [1] 13.4 µM and 12.9 µM | [2] 30.6 µM and 32.2 µM | [5] 20 µM and 149 nM | [7] 29.9 µM and 28.9 µM | [8] 7.17 µM and 25.9 µM | [11] 31.3 µM | [12] 10.1 µM and 7.36 µM | [13] 2.1 µM | [20] 30.3 µM and 34.6 µM | [14] 10.5 µM | [15] 7.35 µM | [16] 17.3 µM and 13.9 µM | [17] 32.5 µM | [18] 35.1 µM and 36.6 µM | [19] 9.99 µM and 12.2 µM
inactive: [3] | [4] | [6] | [9] | [10] | [11] | [13] | [14] | [15] | [17]

Oc1ccccc1Cc1ccccc1O
inactive: [1] | [3] | [4] | [5] | [6] | [7] | [8] | [9] | [10] | [11] | [12] | [13] | [20] | [14] | [15] | [16] | [17] | [18]
active: [2] 13.4 µM and 10.2 µM | [15] 0.239 µM | [19] 28.1 µM and 27 µM

CC(C)c1cccc(C(C)C)c1N
inactive: all assays above

O=C(Oc1ccccc1)c1ccccc1C(=O)Oc1ccccc1
active: [16] 11.5 µM | [19] 24 µM
inactive: all other assays above
